Assay results: paper PMC4336329 (PLoS ONE, 2015)
About 14,000 (4.5%) of roughly 310,000 compounds showed an effect of 50% or more. Effects have a minus sign here. Shown is part of a subset that was picked to be rich in strong results.

Target: human ether-à-go-go-related gene (hERG) potassium channel (human, UniProt Q12809)
Test: primary screen, population patch clamp on CHO cells stably expressing hERG; higher = less effect of the substance
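Further: peak tail current of the secondary pulse compared with the same well before compound.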

human ether-à-go-go-related gene (hERG) potassium channel, sequence (Q12809 whole entry, looked up): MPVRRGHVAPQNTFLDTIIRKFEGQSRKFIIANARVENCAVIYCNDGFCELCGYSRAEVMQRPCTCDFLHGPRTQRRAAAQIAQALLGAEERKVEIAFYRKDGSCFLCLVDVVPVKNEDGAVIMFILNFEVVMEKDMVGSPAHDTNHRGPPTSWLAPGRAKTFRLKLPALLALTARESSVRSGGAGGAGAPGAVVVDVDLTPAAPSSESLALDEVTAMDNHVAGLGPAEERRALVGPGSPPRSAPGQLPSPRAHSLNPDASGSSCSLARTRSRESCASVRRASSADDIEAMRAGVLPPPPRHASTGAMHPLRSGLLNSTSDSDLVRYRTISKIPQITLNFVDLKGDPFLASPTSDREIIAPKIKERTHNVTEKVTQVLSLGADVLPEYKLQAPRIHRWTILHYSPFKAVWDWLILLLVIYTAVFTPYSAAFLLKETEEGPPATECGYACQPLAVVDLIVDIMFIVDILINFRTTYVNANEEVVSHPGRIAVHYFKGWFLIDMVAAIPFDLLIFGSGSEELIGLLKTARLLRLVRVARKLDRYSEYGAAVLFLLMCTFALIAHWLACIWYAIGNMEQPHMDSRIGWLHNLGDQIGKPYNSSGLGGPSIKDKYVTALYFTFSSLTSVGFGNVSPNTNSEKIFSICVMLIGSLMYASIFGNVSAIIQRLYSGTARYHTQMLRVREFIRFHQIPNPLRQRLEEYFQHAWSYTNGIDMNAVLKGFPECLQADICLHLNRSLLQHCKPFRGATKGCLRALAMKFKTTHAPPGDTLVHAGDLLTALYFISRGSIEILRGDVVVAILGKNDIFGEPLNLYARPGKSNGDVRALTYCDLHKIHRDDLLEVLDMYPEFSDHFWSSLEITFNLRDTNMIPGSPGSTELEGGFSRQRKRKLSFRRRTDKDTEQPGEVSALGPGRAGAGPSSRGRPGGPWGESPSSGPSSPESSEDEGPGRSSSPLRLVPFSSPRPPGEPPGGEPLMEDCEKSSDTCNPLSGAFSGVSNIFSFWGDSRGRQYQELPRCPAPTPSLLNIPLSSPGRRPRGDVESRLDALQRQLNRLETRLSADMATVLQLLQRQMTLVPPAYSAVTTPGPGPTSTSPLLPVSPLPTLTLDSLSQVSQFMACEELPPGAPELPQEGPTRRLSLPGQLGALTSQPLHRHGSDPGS

SMILES	hERG current change (%, negative = inhibition) at 10uM
O=C(O)C1Cn2c(nc3c(c2=O)C2(CCCC2)Cc2ccccc2-3)S1 (stereo not shown)	17.3%
Cc1ccc(OCCSc2nc3ccccc3n2CCC(=O)O)cc1	9.74%
COC(=O)[C@]1(C)CCC[C@@]2(C)C3CC[C@@]4(C)C[C@]3(CCC21)CC(=O)N4Cc1ccc(OC)cc1 (stereo partly shown)	7.82%
CCOc1cccc(-c2c(C(=O)N/N=C(\C)c3ccncc3)nnn2-c2nonc2N)c1	-43.6%
Cn1nc(C(=O)OCc2ccc(F)cc2)c2ccccc2c1=O	3.57%
O=C(NCc1ccccc1)NS(=O)(=O)c1ccccc1Cl	-4.3%
O=C1c2ccccc2S(=O)(=O)c2cc(C(=O)N3CCCC3)ccc21	-1.93%
COc1ccc(-c2cc(C(=O)NCC3CCCO3)c3ccccc3n2)c(OC)c1 (stereo not shown)	-0.667%
COc1ccc(-c2cn(-c3ccc(Br)cc3)c3[n+]2CCS3)cc1.[Br-]	-66.7%
CC(=O)Nc1ccc(SC[C@H](Cc2ccccc2)N2CCN(CC(C)C)CCC2=O)cc1	-44.2%
CCOc1cccc(OCCOCCNC(C)(C)C)c1.O=C(O)C(=O)O	3.71%
Cc1cccc(NC(=O)CN2CCN(C(=O)c3cccc(-n4cnnn4)c3)CC2)c1C	-41.5%
CCCn1c(N2CCN(C(=O)Nc3ccc(Cl)cc3)CC2)nc2ccccc21	-16.8%
CC(CCc1ccc(O)cc1)NCc1ccc(Br)cc1 (stereo not shown)	-76.2%
COc1ccc(CNC(=O)CCCOc2cc(=O)n(C)c3ccccc23)cc1	-19.2%
Cc1ccc(/C(=C\CN2CCCC2)c2ccccn2)cc1.Cl	-55.4%
CCOC(=O)CSc1nc2ccccc2c(=O)n1CC(C)C	-35.3%
CCn1c(SC)nnc1-c1sc2cc(Cl)ccc2c1Cl	-55.4%
O=C(C1CC1)N1c2ccccc2Sc2ccccc21	7.2%
COc1cccc(CN2CCN(CCCc3ccccc3)C(CCO)C2)c1OC (stereo not shown)	-48.6%
CC(C)CC(=O)NC(=S)Nc1sc2c(c1C(N)=O)CCC2	15.7%
COc1cc(/C=N/NC(=O)c2ccncc2)ccc1OCc1cnc(Cl)s1	2.43%
CN(C)S(=O)(=O)N1CCN(c2ccccc2)CC1	-1.78%
Cc1nc2c(ccc3nc(NC(=O)c4ccc(S(=O)(=O)N(C)C)cc4)sc32)s1	15.2%
CCN(CC)CCCN=C1N[C@@H](c2ccccc2)C(C(=O)OC)=C(C)N1CC	14.6%
COc1ccc(N2C(=O)CSC2c2ccc([N+](=O)[O-])cc2)cc1 (stereo not shown)	-37.3%
Cc1cc(C)c(N(C(=O)c2csnn2)C(C(=O)NC(C)(C)C)c2ccncc2)c(C)c1 (stereo not shown)	9.01%
CCN(CCCNC(=O)CN1C(=O)COc2ccccc21)c1cccc(C)c1	-11.3%

SMILES	hERG current change (%, negative = inhibition) at 10uM
CN(Cc1cccs1)c1nc(-c2cccnc2)nc2ccccc12	-53.5%
O=C(c1ccccc1Cl)N1CCC(c2nc3c(nnn3Cc3ccco3)c(=O)[nH]2)CC1	-22.1%
CSc1nnc(Cn2c(=O)sc3ccccc32)n1-c1cccc(Cl)c1	-37.9%
COc1ccc(CNC(=O)C(C)N2C(=O)NC(c3ccccc3)(c3ccccc3)C2=O)cc1 (stereo not shown)	-86.5%
O=C(CCn1cccc1)Nc1cccc(F)c1	0.101%
COc1ccc(NC(=O)CN2CCN(CC(=O)Nc3ccc(OC)c(OC)c3)CC2)cc1	-74.6%
CC(C)(C)OC(=O)N1CCC(CC2CC(c3ccccc3)=NO2)(C(=O)O)CC1 (stereo not shown)	14.7%
O=C(NCCCN1CCN(c2cccc(Cl)c2)CC1)c1cccc(N2CCCC2=O)c1	-38%
OCC1(Cc2ccccc2C(F)(F)F)CCN(Cc2ccncc2)CC1	-13.8%
OC(CN1CCN(c2ncc(C(F)(F)F)cc2Cl)CC1)c1ccccc1 (stereo not shown)	-58%
CC(C)(C)c1ccc(C(=O)NNc2ccc(F)cc2F)cc1	9.96%
COc1ccccc1N1CCN(C2CCN(S(=O)(=O)c3ccc(C)cc3)CC2)CC1	-36.4%
O=C(NCCN1CCCCC1)c1ccc(Oc2cc(Cl)cc(Cl)c2)o1	-54.8%
O=C(c1ccc(N2CCN(C3CC(=O)N(Cc4cccs4)C3=O)CC2)cc1)c1cccnc1 (stereo not shown)	-73.5%
Cc1ccc(-c2noc(CN3CCC(C(N)=O)CC3)n2)cc1	21.9%
CCc1cc(=O)oc2cc(OS(C)(=O)=O)ccc12	-5.44%
CCCCC1=C([O-])C2N=CC=CC2=[N+](c2ccccn2)C1=O (stereo not shown)	0.715%
C/C(=N\NC(N)=S)C1C2C3CC4C5CC(C42)C1C53 (stereo not shown)	-10%
CCOc1ccc(C2=CSC3=NCCN23)cc1Cl	-22.8%
CN(C)c1ccc(/C=N/NC(=O)c2ccccc2)cc1	10.9%
COc1cccc(CN(C)C(=O)c2ccc3nccnc3c2)c1	-6.89%
COc1ccc(F)c(CN(C)CC2CCCN(CCc3ccc(F)cc3)C2)c1 (stereo not shown)	-73.4%
Cl.Clc1cccc(-c2ccc(CNCCCN3CCOCC3)o2)c1	-58.3%
CC/C(=N\N=C1\SC(C)C(=O)N1Cc1ccco1)c1ccccc1 (stereo not shown)	4.18%
Cc1cccc(NC(=O)CSc2nc3ccccc3o2)c1	3.5%
CC(C)(C)c1ccc(Cn2nnc3c(=O)[nH]c(C4CCN(C(=O)Cc5cccs5)CC4)nc32)cc1	-4.81%
O=C(CN1CCC(NC(=O)C2CC2)CC1)Nc1ccccc1[N+](=O)[O-]	22.1%
